Data from the supplement of paper PMC3334620.
Whole data set: some 33,000 sequences, median “E-score (-0.5 to 0.5)” near -0.035, cut for the highest 2% near 0.35. The list comes from a sample in which the highest values are over-represented; it also holds similar and randomly drawn sequences.

The sequences below were run against T1, Pdr3 (UniProt P33200) (assay: PBM E-score (8-mer binding enrichment) (E-score (-0.5 to 0.5)); higher = stronger / more preferred TF binding). Conditions: protein concentration: 200 nM; construct: GST-full length.
T1 sequence: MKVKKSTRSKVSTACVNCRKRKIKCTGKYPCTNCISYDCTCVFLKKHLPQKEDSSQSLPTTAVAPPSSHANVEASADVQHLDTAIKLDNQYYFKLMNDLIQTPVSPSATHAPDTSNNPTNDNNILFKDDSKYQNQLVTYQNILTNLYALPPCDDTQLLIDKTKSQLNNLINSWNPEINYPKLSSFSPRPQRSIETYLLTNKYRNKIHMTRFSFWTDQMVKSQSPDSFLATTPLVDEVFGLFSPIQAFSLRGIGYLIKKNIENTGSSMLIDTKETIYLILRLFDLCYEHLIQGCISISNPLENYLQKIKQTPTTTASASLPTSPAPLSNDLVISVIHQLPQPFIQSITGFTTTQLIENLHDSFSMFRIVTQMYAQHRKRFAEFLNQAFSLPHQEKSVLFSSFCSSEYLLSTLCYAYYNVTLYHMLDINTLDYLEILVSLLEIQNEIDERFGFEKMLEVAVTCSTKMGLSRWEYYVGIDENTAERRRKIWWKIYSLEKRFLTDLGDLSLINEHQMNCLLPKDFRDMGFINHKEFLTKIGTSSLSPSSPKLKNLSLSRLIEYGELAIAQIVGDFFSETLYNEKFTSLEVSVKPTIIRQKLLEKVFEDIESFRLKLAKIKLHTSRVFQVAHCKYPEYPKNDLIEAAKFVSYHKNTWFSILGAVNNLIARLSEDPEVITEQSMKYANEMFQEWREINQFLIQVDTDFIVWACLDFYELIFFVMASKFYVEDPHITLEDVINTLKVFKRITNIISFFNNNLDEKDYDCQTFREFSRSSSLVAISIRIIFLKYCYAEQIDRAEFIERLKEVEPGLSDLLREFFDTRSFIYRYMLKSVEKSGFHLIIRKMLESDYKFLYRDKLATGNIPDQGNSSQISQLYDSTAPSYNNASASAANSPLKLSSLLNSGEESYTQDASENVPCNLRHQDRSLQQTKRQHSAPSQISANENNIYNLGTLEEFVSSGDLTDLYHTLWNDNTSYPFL
Experimental: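 Universal 'all 10-mer' protein binding microarrays (Agilent AMADID 015681) probed with GST-tagged S. cerevisiae TFs (full-length or DBD) made by in vitro transcription/translation (PURExpress), about 100-200 nM. Bound TF was detected with fluorescent anti-GST. Each ungapped 8-mer (which stands for itself and its reverse complement) is scored by the PBM enrichment score (E-score), a modified Wilcoxon-Mann-Whitney statistic from -0.5 to +0.5, computed with the Universal PBM Analysis Suite. Scale: above 0.35 generally sequence-specific binding.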

Point of comparison: CGCTTTGC, “PBM E-score” value 0.0905. Against it:
- TCCTCGCA — lower, -0.0258
- CAAATTGC — lower, 0.0819
- CAAAAACC — lower, 0.0333
- CTTACCAA — lower, -0.108
- AAGAGCAG — lower, -0.0681
- CTATGGCC — lower, -0.124
- AGTCGGAC — higher, 0.117
- CGTCGGAA — higher, 0.411
- CGTCGGAG — higher, 0.178
- GGTCGGCA — lower, -0.00943
- TGTCGTAA — lower, -0.113
- GGTCGGAC — higher, 0.15
- TGTCGGAA — higher, 0.383
- AGTCGGAG — higher, 0.134
- AGTCGGAA — higher, 0.414
- CGTCGGAC — higher, 0.252
- TGTCGCAA — lower, -0.0293
- GGTCGGAA — higher, 0.4
- CCTTGGCG — lower, -0.0565
- CCCCACGA — lower, -0.0538
- ACAGTATC — lower, -0.21
- AAACCAGT — lower, -0.227
- GCTAGAGC — lower, -0.272
- AAGCCCGG — higher, 0.379
- ACGCCCGG — higher, 0.311
- CCGCCCGG — higher, 0.407
- AAGCCCGT — lower, -0.162
- CCGCCCCC — higher, 0.0913
- CCGCCCGC — higher, 0.241
- ACGCCCCG — higher, 0.181
- CCGCCCCG — higher, 0.435
- AAGCCCGC — higher, 0.213
- CACTCATG — lower, -0.257
- AAAGGGAT — lower, -0.154
- AACCGCCA — lower, -0.0357
- GGGAGATA — lower, 0.0536
- CGGAGATA — higher, 0.386
- AGGAGATA — lower, -0.182
- ATTCAAAA — lower, 0.0638
- GAAAACTA — lower, 0.0457
- AAATATAT — higher, 0.19
- CGAAAGCC — lower, -0.105
- GTAACGTA — lower, -0.165
- GTAACGGA — higher, 0.397
- ATAACGGA — higher, 0.386
- ATAACGGC — higher, 0.135
- ATAACGGG — lower, 0.0143
- CTAACGGC — lower, -0.00464
- GTAACGCA — lower, 0.0163
- CTAACGAA — lower, -0.0337
- CTAACGGA — higher, 0.389
- CATGTGCG — lower, 0.0377
- ATAGCGTC — lower, -0.153
- GTGCAGTA — lower, -0.0405
- CCTGGCCA — lower, -0.107
- ATGAAGCA — lower, -0.152
- ACGCTATG — lower, -0.187
- ATCGACCA — lower, -0.176
- CAAAGAGC — lower, -0.0254
- GCGGAGCA — higher, 0.304
- ACGGAGCG — higher, 0.337
- CAGGAGCG — lower, -0.12
- TCGGAGCA — higher, 0.28
- CCGGAGCG — higher, 0.37
- ACGGAGCC — higher, 0.305
- CCGGAGCA — higher, 0.401
- CCGGAGCC — higher, 0.403
- GCGGAGCC — higher, 0.296
- AAAAGAGT — lower, -0.208
- AAGATTCG — higher, 0.108
- ACAACACG — lower, 0.0551
- ATGTTCGC — lower, -0.165
- ACTGGCGG — higher, 0.153
- CTTCAGGC — lower, -0.224
- CGCAAGAG — lower, 0.0334
- CGGGAATA — higher, 0.331
- ACGGAATG — higher, 0.432
- CCGGAATA — higher, 0.437
- ACGGAATA — higher, 0.445
- AGGGAATC — lower, 0.00236
- ATGGAATA — higher, 0.205
- CTGGAATA — lower, 0.08
- ACGGAATC — higher, 0.465
- AGGGAATG — lower, -0.0936
- AAGGAATA — lower, -0.0227
- ATGGAATC — higher, 0.205
- ATGGAATG — higher, 0.184
